# The supplement of paper PMC6555819
# Legend:
# Experiment in all cases: PBM binding z-score (relative to random genomic background probes); higher = stronger binding; sequences stand for … in GC…GCGATTGACAGCGTAGAATGAAGG
# [1] = test system: RARb homodimer (NR concentration 270 nM)
# Procedure, shortened: (§1)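 Scanned fluorescence from custom Agilent 4×180K protein-binding microarrays was regression-normalized. Binding z-scores use random background probes as reference. Ligand-free nuclear receptor dimers were incubated on the arrays for 1 h and detected with antibodies against each partner (one per run).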
# [2] = test system: RARg:RXRa (NR concentration 270 nM, RXRa partner concentration 90 nM)
# Procedure, shortened: as §1
# [3] = test system: RARg homodimer (NR concentration 270 nM)
# Procedure, shortened: as §1
# [4] = test system: RXRa DBDmut IVT, anti-RXR (DBD mutation: RXRa K156A/R161A, NR concentration 90 nM)
# Procedure, shortened: as §1
# [5] = test system: RXRa homodimer (NR concentration 180 nM)
# Procedure, shortened: as §1
# [6] = test system: THRa:RXRa (NR concentration 90 nM, RXRa partner concentration 90 nM)
# Procedure, shortened: as §1
# [7] = test system: THRa homodimer (NR concentration 90 nM)
# Procedure, shortened: as §1
# [8] = test system: VDR homodimer (NR concentration 270 nM)
# Procedure, shortened: as §1
Sequence,PBM binding z-score [1],PBM binding z-score [2],PBM binding z-score [3],PBM binding z-score [4],PBM binding z-score [5],PBM binding z-score [6],PBM binding z-score [7],PBM binding z-score [8]
TCTTGTAGTTCAATAGAGGTTAAGAAAGTGCGCT,2.27,2,2,2.27,2.15,3.61,0.104,1.59
TCGAGTACGTTACCAATGGGGCATTCAGCTTTCT,0.0384,-0.336,-0.335,3.13,-0.358,-0.315,-0.201,1.2
AGAATAAGGTTATTAAGATCAGGGAATTGCGGTC,1.1,1.39,1.13,1.47,1.58,2.42,0.933,0.967
CCTACTGGGCCACGAAAGGTCACTGATTCAGTGA,4.67,4.7,4.98,-0.0819,4.93,3.84,1.03,0.962
TCGAGTAGGTTACCAATGGGGAATTCAGCTTTCT,-0.273,0.258,-0.0594,0.599,0.509,-0.0396,-1.08,-0.782
ACAGACAGGTGAGTGAAGGTAAGTCAGCTGGACG,0.373,0.45,0.335,-0.68,0.274,1.03,-0.473,-0.657
CCTTACAGGTCACTGACAGGTTATAGCATTTGGA,3.83,5.94,5.46,2.62,4.91,3.28,0.808,1.41
